Calls of active or inactive are those of the source.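 The calls were made as follows, unless noted: active = inhibition above 20% together with a positive visual image hit; inconclusive = visual image hit but inhibition not above 20%; inactive = no visual image hit.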

Test [1] is described as follows: inhibitors of TNFa-induced NFkB p65 translocation, primary screen, imaging, HUVEC, MLSMR starter and 10KST1 sets (AID 438).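 Also: compound added about 3h40 before a 20 min TNFalpha stimulation.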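 As to inhibition: signal is the nuclear over cytoplasmic p65 intensity ratio per well.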 The following applies: HUVEC TNFa-induced p65 nuclear translocation; cell count: measured here: nuclei count (cytotoxicity indicator), at 2.08 µM; inhibition: at 2 µM, stronger effect = higher value, 0% TNFa-plus-vehicle, 100% no-TNFa wells.
Test [2] can be described thus: inhibitors of mutant huntingtin aggregation, primary screen, imaging, exon1htt(103Q)mCFP cells, high-content imaging (AID 483;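 active = visual image review flags a hit and inhibition of aggregation exceeds 20%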;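 also: compound exposure lasted 3 days before fixation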;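 as to nuclei count: percent of the per-plate median nuclei count of sample wells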). The following applies: exon1htt(103Q)mCFP cell line, aggregate imaging, at 2 µM; inhibition of aggregation: stronger effect = higher value; nuclei count: measured here: cell count, toxicity.
Test [3] is described as follows: inhibitors of E-selectin induction by TNFa, primary screen, imaging, HUVEC, immunofluorescence, MLSMR starter and 10KST1 sets (AID 487;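 active = visually confirmed hit in the image check and inhibition above 20%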;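 as to inhibition: signal is fraction of cell area covered by stained E-selectin grains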;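 as to nuclei count: 100% = median nuclei count of all wells on the same plate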). Particulars: HUVEC TNFalpha-induced E-selectin immunofluorescence imaging, at 2 µM; inhibition: stronger effect = higher value; nuclei count: measured here: cell number, toxicity.
In test [4] the target is Voltage-gated potassium channel subunit beta-2 (Rattus norvegicus) (UniProt P62483). The experiment in a line: KvBeta enzyme negative modulators, primary screen, biochemical, NADPH fluorescence (AID 622;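 active = fluorescence slope higher than the sample average by over 3 SD, cut at about -0.22 in these data, passing the limit was not always enough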;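 also: slope of raw intensity against log time taken from 70 to 1610 s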). Particulars: recombinant KvBeta, 4-cyanobenzaldehyde reduction, at 10 µM, stronger effect = higher value.
Chain of Voltage-gated potassium channel subunit beta-2 (Rattus norvegicus) (P62483 whole entry, looked up): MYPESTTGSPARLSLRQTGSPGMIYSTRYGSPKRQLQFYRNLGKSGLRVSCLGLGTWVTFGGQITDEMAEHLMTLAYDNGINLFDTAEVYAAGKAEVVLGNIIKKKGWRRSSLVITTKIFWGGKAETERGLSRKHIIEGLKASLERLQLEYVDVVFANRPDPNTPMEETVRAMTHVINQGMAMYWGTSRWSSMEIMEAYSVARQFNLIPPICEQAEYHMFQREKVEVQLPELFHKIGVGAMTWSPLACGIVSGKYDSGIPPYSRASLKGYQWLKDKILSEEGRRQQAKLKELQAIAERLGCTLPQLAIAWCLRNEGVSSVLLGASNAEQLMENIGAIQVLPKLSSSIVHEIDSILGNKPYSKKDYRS
For test [5] the target is unchanged. The experiment in a line: KvBeta positive modulators, primary screen, biochemical, NADPH fluorescence (AID 623;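 active = NADPH fluorescence slope more negative than the mean of all samples by about 3 SD, 99.7% confidence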;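 also: fluorescence intensity change per second fitted from 20 to 320 s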). Particulars: Recombinant KvBeta, NADPH fluorescence decrease slope, 10 min; at 10 µM; stronger effect = lower value.
Test [6] has as its target Alpha-2C adrenergic receptor (Homo sapiens) (UniProt P18825). The experiment in a line: modulators of alpha2C/GIRK thallium flux, primary screen, cell-based, HEK293 alpha2C/GIRK1/2 (AID 624;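 active = fluorescence slope after compound addition differing from the mean of all screened samples at 99.7% confidence, in either direction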;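 also: slope of fluorescence ratio to pre-addition baseline per second over 15 to 24 s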). Particulars: thallium flux BTC fluorescence, at 10 µM, actives lie on both sides.
Test [7] in a line: inhibitors of Sendai virus-induced IRF3 signaling, primary screen, TLR/RLR signaling modifier project, cell-based, Sendai virus stimulus, luciferase, 10K MLSCN set (AID 602276;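 active = inhibition at or above 50% at 10 µM; inactive = inhibition below 50%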;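 also: firefly luciferase from ISG56 promoter only with Renilla not read in this screen; 0% = Sendai virus plus DMSO and 100% = medium plus DMSO without virus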). Particulars: HEK293 RL24 IRF3 luciferase reporter, at 10 µM, stronger effect = higher value.
Test [8] in a line: inhibitors of poly I:C-induced TLR3 signaling, primary screen, cell-based, poly I:C stimulus, luciferase, 10K MLSCN set (AID 602277;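 active = inhibition of the reporter signal at or above 50%; inactive = inhibition below 50%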). The following applies: HEK293-TLR3 RL24 IRF3 luciferase reporter, at 10 µM, stronger effect = higher value. A general note: Reporter assays use an easily measured gene product as a stand-in for the process of interest.

Chain of Alpha-2C adrenergic receptor (Homo sapiens) (P18825 whole entry, looked up): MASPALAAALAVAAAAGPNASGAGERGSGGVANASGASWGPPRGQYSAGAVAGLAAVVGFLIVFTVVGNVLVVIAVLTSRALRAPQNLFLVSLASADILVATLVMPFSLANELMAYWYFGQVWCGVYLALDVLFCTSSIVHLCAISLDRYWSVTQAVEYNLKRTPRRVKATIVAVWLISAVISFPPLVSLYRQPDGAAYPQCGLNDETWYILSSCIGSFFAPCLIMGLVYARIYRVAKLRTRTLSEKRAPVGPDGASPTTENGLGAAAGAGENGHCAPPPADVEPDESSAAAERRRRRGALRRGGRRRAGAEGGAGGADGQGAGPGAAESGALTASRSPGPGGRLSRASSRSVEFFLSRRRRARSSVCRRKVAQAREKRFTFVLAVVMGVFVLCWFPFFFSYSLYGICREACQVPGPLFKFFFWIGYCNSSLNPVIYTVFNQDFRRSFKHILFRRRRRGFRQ

The term inhibition denotes the drop in the measured response relative to a control, in per cent. On to `COc1cccc(-c2nc(CS(=O)(=O)CC(=O)N3CCN(c4ccccn4)CC3)c(C)o2)c1`, for which, in test [1], the cell count stood at 752. Further, the inhibition in test [1] is -4.4% (inactive); in test [3], -72.1% (inactive); in test [7], 6.91% (inactive); in test [8], -1.07% (inactive). Further, the inhibition of aggregation in test [2] was 2.6% (inactive). Further, the nuclei count in test [2] turned out to be 115%; in test [3], 114%. Besides, in test [4], the fluorescence slope was -0.506 (inactive). Further, the NADPH fluorescence slope in test [5] is -1.1e-05 (inactive). In addition, in test [6], the slope is 0.00682 (inactive).

On to `Cn1c(=O)c(=O)n(C)c2cc(S(=O)(=O)N3CCN(c4cccc(C(F)(F)F)c4)CC3)ccc21`, for which the cell count in test [1] was found to be 334. Further, the inhibition was -2.2% (inactive) in test [1], -12.6% (inactive) in test [3], 1.46% (inactive) in test [7] and 13.1% (inactive) in test [8]. The inhibition of aggregation in test [2] was -18.8% (inactive). In addition, the nuclei count was 107% in test [2] and 104% in test [3]. For the same molecule, the fluorescence slope in test [4] was -0.354 (inactive). The NADPH fluorescence slope in test [5] is 1.2e-05 (inactive). Besides, the slope in test [6] was 0.00616 (inactive).

`COc1cc2c(cc1OC)CN(C(=O)COc1ccc(C)c(C)c1)CC2`: in test [1], the cell count was 653. Also, the inhibition in test [1] was -3% (inactive); in test [3], 17.1% (inactive); in test [7], 18.6% (inactive); in test [8], 20.9% (inactive). The inhibition of aggregation in test [2] is -11.6% (inactive). Moreover, the nuclei count in test [2] and in test [3] was 106% each time. Besides, the fluorescence slope in test [4] is -0.456 (inactive). In test [5], the NADPH fluorescence slope was 1.3e-05 (inactive). Further, the slope in test [6] is 0.00534 (inactive).

On to `CC(=O)Nc1cccc(OCC(O)Cn2cnc3ccccc32)c1` (centres undefined), for which the cell count in test [1] was determined as 632. Besides, the inhibition in test [1] is -20.4% (inactive); in test [3] it was -23.9% (inactive); in test [7], 14.1% (inactive); in test [8] it was 25.8% (inactive). The inhibition of aggregation in test [2] is 12.1% (inactive). In addition, the nuclei count in test [2] is 101%; in test [3] it was 107%. The fluorescence slope in test [4] is -0.674 (inactive). Moreover, the NADPH fluorescence slope in test [5] was 1.3e-05 (inactive). Also, the slope in test [6] was 0.00619 (inactive).

Turning to `CCn1c(=N)n(CC(O)c2ccco2)c2ccccc21` (centres undefined), in test [1], the cell count came to 321. Further, the inhibition in test [1] is -8.1% (inactive); in test [3] it was -33% (inactive); in test [7] it was 10.3% (inactive); in test [8], 24.1% (inactive). Besides, the inhibition of aggregation in test [2] is -20.7% (inactive). Also, the nuclei count in test [2] is 87.8%; in test [3], 110%. Besides, the fluorescence slope in test [4] is -0.358 (inactive). Also, in test [5], the NADPH fluorescence slope is -5.8e-05 (inactive). In addition, in test [6], the slope is 0.00623 (inactive).

As for `CCN(CC)c1ccc(/C=N/n2nnnc2N)c(O)c1`, the cell count in test [1] was found to be 428. Besides, the inhibition in test [1] was -1.1% (inactive); in test [3], -29.5% (inactive); in test [7] it was 4.84% (inactive); in test [8] it was 1.57% (inactive). In addition, the inhibition of aggregation in test [2] was -13.8% (inactive). Also, the nuclei count in test [2] amounted to 101%; in test [3], 130%. In test [4], the fluorescence slope is -0.413 (inactive). Moreover, the NADPH fluorescence slope in test [5] was 6.9e-05 (inactive). Besides, the slope in test [6] is 0.00627 (inactive).

For the molecule `O=C(Nc1ccc2c(c1)OCO2)c1cc2ncc(Br)cn2n1`, in test [1], the cell count came to 588. In addition, the inhibition is 6.6% (inactive) in test [1], -73.8% (inactive) in test [3], 5.44% (inactive) in test [7] and 11.5% (inactive) in test [8]. Moreover, in test [2], the inhibition of aggregation was -4.4% (inactive). Besides, the nuclei count in test [2] worked out at 107%; in test [3], 104%. Also, the fluorescence slope in test [4] was -0.624 (inactive). In addition, the NADPH fluorescence slope in test [5] was 1.6e-05 (inactive). Further, the slope in test [6] is 0.00236 (inactive).

With `Cn1cccc1Cc1nnc(SCC(=O)NCC2CCCO2)n1-c1ccc(F)cc1` (centres undefined), in test [1], the cell count amounted to 716. The inhibition in test [1] was -4% (inactive); in test [3], -44.1% (inactive); in test [7], 10.8% (inactive); in test [8], 39.9% (inactive). Moreover, the inhibition of aggregation in test [2] was 50.2% (active). In addition, the nuclei count in test [2] came out at 95.9%; in test [3] it was 111%. Further, the fluorescence slope in test [4] is -0.537 (inactive). Besides, in test [5], the NADPH fluorescence slope is -3e-05 (inactive). The slope in test [6] was 0.00677 (inactive).

As for `CCNc1nc(N2CCOCC2)nc(N(c2ccccc2)c2ccccc2)n1`, the cell count in test [1] came to 324. The inhibition was 8.2% (inactive) in test [1], -3.9% (inactive) in test [3], 9.87% (inactive) in test [7] and 28.5% (inactive) in test [8]. Besides, the inhibition of aggregation in test [2] was -29.1% (inactive). The nuclei count in test [2] amounted to 93.3%; in test [3], 101%. In test [4], the fluorescence slope was -0.388 (inactive). In addition, the NADPH fluorescence slope in test [5] is -5.9e-05 (inactive). Also, in test [6], the slope is 0.00355 (inactive).

Regarding `CCc1c(C)n([O-])c2c([n+]1=O)CCC2`, the cell count in test [1] came to 369. In addition, the inhibition in test [1] was 2.8% (inactive); in test [3], 3.1% (inactive); in test [7] it was -11.4% (inactive); in test [8], 7.02% (inactive). Also, the inhibition of aggregation in test [2] is -1.6% (inactive). In addition, the nuclei count in test [2] was 106%; in test [3], 111%. Besides, the fluorescence slope in test [4] is -0.51 (inactive). In addition, in test [5], the NADPH fluorescence slope is -1.5e-05 (inactive). Also, the slope in test [6] is 0.00618 (inactive).

Turning to `COc1ccc2ccccc2c1CN1CCN(C)CC1`, the cell count in test [1] was determined as 441. The inhibition is -7.1% (inactive) in test [1], -40.6% (inactive) in test [3], 7.96% (inactive) in test [7] and 27.9% (inactive) in test [8]. Moreover, the inhibition of aggregation in test [2] was -14.9% (inactive). The nuclei count in test [2] is 93.7%; in test [3], 123%. For the same molecule, the fluorescence slope in test [4] is -0.444 (inactive). In addition, the NADPH fluorescence slope in test [5] is -0.000107 (inactive). Also, in test [6], the slope is 0.00594 (inactive).

In the case of `CC1(C)CC(CCNC(=O)c2ccco2)CC(C)(C)N1`, the cell count in test [1] was found to be 387. The inhibition in test [1] was 2.3% (inactive); in test [3] it was -91.3% (inactive); in test [7], 12% (inactive); in test [8] it was 12.3% (inactive). In addition, the inhibition of aggregation in test [2] is 1.2% (inactive). The nuclei count worked out at 86.4% in test [2] and 81.4% in test [3]. Also, the fluorescence slope in test [4] was -0.473 (inactive). Further, in test [5], the NADPH fluorescence slope is -1.8e-05 (inactive). The slope in test [6] was 0.00616 (inactive).

In the case of `COC(=O)c1[nH]c2ccc(C)cc2c1NC(=O)CN1CCCc2ccccc21`, the cell count in test [1] was 408. For the same molecule, the inhibition in test [1] was 3.1% (inactive); in test [3], -29.9% (inactive); in test [7] it was 21.5% (inactive); in test [8], 12% (inactive). Besides, the inhibition of aggregation in test [2] was 21.6% (inactive). Further, the results for the nuclei count in test [2] and in test [3] were 83.4% and 106%, respectively. Further, the fluorescence slope in test [4] was -0.39 (inactive). Moreover, the NADPH fluorescence slope in test [5] is -4.8e-05 (inactive). The slope in test [6] was 0.00333 (inactive).

Take `COc1cccc(N2CCN(Cc3nc(N)nc(Nc4ccccc4)n3)CC2)c1`: the cell count in test [1] amounted to 463. The inhibition in test [1] is -12.5% (inactive); in test [3], 44.7% (inactive); in test [7] it was 0.669% (inactive); in test [8], 15.7% (inactive). Further, the inhibition of aggregation in test [2] was 18.2% (inactive). Further, the nuclei count worked out at 84.7% in test [2] and 93.5% in test [3]. Further, the fluorescence slope in test [4] is -0.479 (inactive). The NADPH fluorescence slope in test [5] was -5.8e-06 (inactive). Moreover, in test [6], the slope is 0.00543 (inactive).
